# Rows were chosen to be rich in hits. Some 9.5% of all compounds tested hit in one or more screens of this group.
# NS1 inh: influenza NS1 inhibition; AID 2326; 0.4% of 270,000 active; Potency, µM (series often up to 46.1 µM), for the others: at the top dose activity, positive = more growth; also: actives are rising curves; nearly all actives have a fitted effect of over 50% in size
#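 In this qHTS, NS1 from influenza A is expressed in budding yeast, where it slows growth. Cells are switched from glucose to 2% galactose medium (pH 6.0, -URA), treated with compound, and growth recovery is read at OD600.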
# Pf growth 96h: inhibits malaria parasite growth, 96 h. Potency, µM (top dose mostly 28.7 µM), for inactives: at the highest dose activity change, negative = inhibition, hits mostly inhibitors. 6.9% of 320,000 active. AID 504834. P. falciparum luciferase reporter growth, 96 h; active = well fitted inhibition curve with a large enough effect; inconclusive = small, poorly fitted or top-dose-only effect, or another doubt; inactive = no such curve, though single readings can be large or run the other way; also: % is scaled to controls: 0 for no effect and ±100 for the full control effect
#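 Two parasite generations (96 h, 37 C, 5% CO2) of compound exposure in infected erythrocytes (0.05% parasitemia, 2% hematocrit). Luciferase-reporter P. falciparum; decreased luminescence indicates inhibited growth, aimed at apicoplast-acting delayed death.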
# RE007 growth inh: less growth of the S. pombe RE007 Vpr strain; 0.21% of 360,000 active; Potency, µM (top dose mostly 92.2 µM), without a hit: top-dose activity change, negative = less growth, actives largely listed as inhibitors; S. pombe RE007 Vpr strain, BacTiter-Glo ATP luminescence, 24 h; AID 651644; active = well fitted falling curve with a large enough effect; inconclusive = small, poorly fitted or top-dose-only effect; inactive = no such curve, though single readings can be large or run the other way; also: % is scaled to controls: 0 for no effect and ±100 for the full control effect; nearly all actives have a fitted effect of over 50% in size
#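 Fission yeast RE007 carrying one integrated HIV-1 vpr copy, seeded at OD 0.01 in PMG+AL medium with 23 nL pinned compound. Grown 24 h at 30 degrees; viability read by BacTiter-Glo luminescence after 5 min.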
# SARS PLP yeast: SARS-CoV PLP inhibition in yeast. S. cerevisiae expressing SARS-CoV PLpro, growth rescue. Potency, µM (doses to about 32.9 µM), inactives show at the top dose activity, positive = growth rescue, most hits filed as activators. 0.19% of 330,000 active. AID 485353; also: 0% is about no effect; nearly all actives have a fitted effect of over 55% in size
# Pf growth 48h: P. falciparum growth inhibition at 48 hours (one generation); P. falciparum luciferase growth in erythrocytes, 48 h; Potency, µM (top dose mostly 28.7 µM), without a hit: at the highest dose activity change, negative = inhibition, most hits filed as inhibitors; 5.9% of 310,000 active; AID 504832; active = well fitted inhibition curve with a large enough effect; inconclusive = small, poorly fitted or top-dose-only effect, or another doubt; inactive = no such curve, though single readings can be large or run the other way; also: % is scaled to controls: 0 for no effect and ±100 for the full control effect
#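 Read-out is firefly luciferase luminescence from an integrated reporter in P. falciparum, so falling signal marks reduced parasite growth. Infected erythrocytes were at 2% hematocrit and 0.1% parasitemia (final) in Albumax-supplemented RPMI 1640.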
# * = called active by the depositor; ? = inconclusive; . = not tested or not shown; [ ] = remark or other dose. Unless noted, calls follow the shape of the full dose curve. Potency is read from the fitted curve at half-maximal effect.
SMILES,NS1 inh,Pf growth 96h,RE007 growth inh,SARS PLP yeast,Pf growth 48h
CC1CCC(C(C)C)C(OC(=O)Cn2c(COc3ccccc3)[n+](C)c3ccccc32)C1 (configuration not stated),2.5%,2.33µM*,17.8%,-7.5%,1.65µM*
COc1ccc(C)cc1S(=O)(=O)N1CCCC(C(=O)N2CCOCC2)C1 (configuration not stated),6.9%,2.9%,10.3%,16.2%,41.9%
CNC(=O)C[C@@H]1CC[C@@H]2[C@H](COC[C@H](O)CN2S(=O)(=O)c2ccccc2Cl)O1,.,.,-18.1%,.,.
O=C(/C=C/c1ccccc1[N+](=O)[O-])c1ccccc1Br,-85.5%,12.6%,28.2µM*,-5.1%,?
COc1cc(OC)cc(OC(=O)c2ccc3c(=O)n4c(nc3c2)CCC4)c1,.,18.9%,10.1%,-3.1%,5.2%
COc1cccc(-c2cnc(C(O)c3ccc(-c4ccccc4)cc3)[nH]2)c1 (configuration not stated),.,.,-14.4%[18.4 µM],.,.
Cc1nc2ccccn2c(=O)c1NC(=O)c1ccc2c(c1)OCO2,.,.,-5.6%,.,.
Cc1cccc(OCCC(=O)Nc2ccc(N3CCOCC3)cc2N2CCOCC2)c1,.,?,4.1%,-0.7%,?
Cc1nn(C)c(C)c1CN(C)C(=O)c1nn2c(c1Br)NC(c1cccs1)CC2C(F)(F)F (configuration not stated),8.6%,9.28µM*,3.2%,11.5%,?
N#CCCSC(=S)[C@H]1CCCC1=N,1.8%,.,.,.,.
Cc1cccc(NC(=O)CSc2nnc(-c3cc(C)[nH]n3)n2N)c1,-3.5%,?,2.5%,4.4%,-21.0%
Cc1ccc(C(=O)/C=C/c2ccccc2[N+](=O)[O-])cc1,-9.2%,68.4%,3.4%,-1.7%,?
CC(C)OCCCN(CC(O)c1ccccc1)CC(O)c1ccccc1 (configuration not stated),15.0%,?,13.7%,-8.5%,10.4µM*
Cc1cc(C)cc(NS(=O)(=O)c2c(C)[nH]c(=O)[nH]c2=O)c1,-4.0%,2.08µM*,21.4%,-3.6%,12.0%
O=C(COC(=O)/C=C/c1ccccc1Cl)NCCNC(=O)COC(=O)/C=C/c1ccccc1Cl,1.8%,-32.5%,-3.4%,-1.9%,5.8%
CC(NC(=O)c1cc2c(s1)CS(=O)(=O)C2)c1ccccc1 (configuration not stated),10.2%,51.7%,4.4%,-5.5%,11.1%
N=C1SCC(=O)N1c1ncc(Cc2ccc(F)cc2)s1,-65.0%,114.0%,28.2µM*,-6.2%,?
Cc1cccc(N2CCN(S(=O)(=O)c3cccc4nonc34)CC2)c1C,-5.0%,2.94µM*,-5.6%,-26.6%,-12.9%
CC1CCC(NC(=O)CCS(=O)(=O)c2ccc3c(c2)CCN3C(=O)C2CC2)CC1 (configuration not stated),-9.7%,71.6%,0.8%,1.5%,-7.7%
O=C1CCC(c2ccc3ccccc3c2)O1 (configuration not stated),.,.,-2.4%,.,.
O=C1NC2(CCCCCC2)C(=O)N1Cc1ccccc1Cl,-4.0%,3.1%,0.9%,-3.1%,5.5%
CC(C)OCCCNC(=O)c1c(N)n(Cc2cccs2)c2nc3ccccc3nc12,-75.7%,11.7µM*,-18.3%,-2.0%,9.28µM*
O=C(C1CCCN(S(=O)(=O)c2cccc3nonc23)C1)N1CCN(c2ccccc2Cl)CC1 (configuration not stated),?,11.7µM*,-8.7%,-36.9%,11.7µM*
Cc1ccc(-c2csc(N3C(=N)SCC3=O)n2)cc1,2.2%,140.2%,-10.0%,2.6%,232.4%
Cc1cc(C)cc(NC(=O)CCNS(=O)(=O)c2ccc3c(c2)oc(=O)n3C)c1,-2.6%,?,-1.0%,8.4%,?
SMILES,NS1 inh,Pf growth 96h,RE007 growth inh,SARS PLP yeast,Pf growth 48h
COc1ccccc1NS(=O)(=O)c1cc(NC(C)=O)ccc1N1CCCCC1,.,9.28µM*,0.6%,1.4%,-29.3%
CCc1cccc(CC)c1NC(=O)CSc1nc2ccc(N3C(=O)C4C5C=CC(C5)C4C3=O)cc2s1 (configuration not stated),13.4%,.,-14.2%,-0.1%,0.0%
COc1ccccc1NS(=O)(=O)c1cc(NC(=O)c2ccc(=O)[nH]c2)ccc1N1CCOCC1,2.4%,11.7µM*,16.2%,-4.3%,?
COc1ccccc1NS(=O)(=O)c1cc(NC(=O)C2CC2)ccc1N1CCOCC1,0.3%,11.7µM*,.,6.9%,?
Cc1cc([N+](=O)[O-])cc2c1NC(=O)C2(O)N1CCCC(C)C1 (configuration not stated),0.7%,177.3%,-19.8%,-1.5%,-10.5%
CCOC(=O)N1CCN(CC(=O)Nc2cc(OCC)ccc2OCC)CC1,-36.6%,.,-9.0%,-7.6%,?
O=C(N/N=C/c1ccc(-c2cccc(C(F)(F)F)c2)o1)c1ccccc1O,-1.5%,-14.7%,3.0%,16.9%,8.28µM*
C[C@H]1CN([C@@H](C)CO)C(=O)c2cc(Br)cnc2O[C@@H]1CN(C)S(C)(=O)=O,.,.,-0.8%,.,.
O=S(=O)(c1cccc2nonc12)N1CCN(c2ccccc2F)CC1,0.8%,25.8%,7.6%,-0.6%,-9.6%
COc1cc([N+](=O)[O-])ccc1-c1ccc(/C=N/NC(=O)c2ccccc2O)o1,-0.5%,?,.,0.1%,2.62µM*
CN(C)c1ccc(C(=C2C=CC(=[N+](C)C)C=C2)c2ccc(N(C)C)cc2)cc1,.,0.19µM*,.,.,0.301µM*
CCN(CC(=O)NCC1CCCO1)S(=O)(=O)c1ccc2ccccc2c1 (configuration not stated),-16.0%,-17.8%,0.0%,-6.7%,13.9%
O=C(CCc1nnc(CCCc2ccccc2)o1)NCCc1ccco1,-1.9%,9.28µM*,-13.4%,-0.8%,20.8%
CC(=O)c1c(C)[nH]c(C(=O)Nc2ccc(C)c(S(=O)(=O)Nc3ccc(C)cc3C)c2)c1C,8.5%,?,8.9%,-1.8%,13.1µM*
O=C(Nc1ccccc1Br)C1CC(=O)N(c2ccc3c4c(cccc24)CC3)C1 (configuration not stated),-2.6%,32.4%,0.0%,-1.2%,0.7%
Cc1ccc(C23OC(=O)C(C)(C)C2OC(=O)C3(C)C)cc1 (configuration not stated),2.6%,13.1µM*,-1.0%,11.2%,9.28µM*
O=C(CN1CCN(S(=O)(=O)c2cc(C(F)(F)F)ccc2Cl)CC1)N1CCc2ccccc2C1,.,?,-11.2%,-5.1%,13.1µM*
Cc1cccc(NC(=O)c2snc3c(=O)[nH]cnc23)c1,-4.3%,6.57µM*,.,-11.9%,10.9%
O=C(COc1ccc2ccc(=O)oc2c1)NC1CCN(Cc2ccccc2)CC1,-11.1%,-16.5%,-16.6%,?,4.8%
CN(C)c1ccc(C(=C2C=CC(=[N+](C)C)C=C2)c2ccccc2)cc1,-36.1%,3.79µM*,.,.,7.57µM*

# High-throughput results (PubChem)
